Screening results deposited in PubChem BioAssay by National Center for Advancing Translational Sciences (NCATS).
JMJD2A Tudor: qHTS Assay for Inhibitors of JMJD2A-Tudor Domain; actives 4.4% (n = 390,000); Lysine-specific demethylase 4A (Homo sapiens), O75164; Potency, µM (titrated, usually from 114 µM), inactives show at the top dose activity change, negative = inhibition, most hits filed as inhibitors; AlphaScreen JMJD2A-Tudor / H3K4me3 peptide binding; further: on the % scale 0 is the no-effect control and ±100 the full control effect; nearly all actives have a fitted effect of over 50% in size
L3MBTL1 inh: qHTS Assay for the Inhibitors of L3MBTL1. Lethal(3)malignant brain tumor-like protein 1 (Homo sapiens), Q9Y468. AlphaScreen L3MBTL1–H3K9me1 peptide binding. Potency, µM (series often up to 57.1 µM), for the others: at the highest dose activity, negative = inhibition, hits mostly inhibitors. actives 0.66% (n = 230,000). AID 485360, 2010; further: on the % scale 0 is the no-effect control and ±100 the full control effect; nearly all actives have a fitted effect of over 60% in size
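First, the protein-peptide complex forms for 30 min at room temperature (L3MBTL1 50 nM, biotinylated H3K9me1 peptide 75 nM). Next, compounds are pin-transferred and incubated 30 min. Finally, AlphaScreen beads are added and read after 30 min.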
Sfp inh: qHTS Assay for Inhibitors of Bacillus subtilis Sfp phosphopantetheinyl transferase (PPTase). 4'-phosphopantetheinyl transferase ffp (Bacillus subtilis), Q9F4F7. Biochemical Sfp PPTase activity, qHTS. actives 3.5% (n = 310,000). Potency, µM, without a hit: largest response in the series, negative = inhibition, usual class: inhibitors;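 further: the enzyme is Sfp with the accession as filed and its product quenches rhodamine fluorescence; 0% = enzyme reaction without inhibitor and -100% = no enzyme wells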
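Compounds were incubated with enzyme (final 15 nM) for 15 min at room temperature before substrate addition started the reaction. Fluorescence at 525 nm excitation, 598 nm emission was recorded immediately and after 30 minutes.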
HP1b binding inh: HTS for Inhibitors of HP1-beta Chromodomain Interactions with Methylated Histone Tails; Chromobox protein homolog 1 (Homo sapiens), P83916; Potency, µM (doses to about 114 µM), for inactives: top-dose activity change, negative = inhibition, hits mostly inhibitors; AlphaScreen HP1-beta / biotin-H3K9me3 peptide binding; AID 540317, 2011; actives 0.56% (n = 390,000); further: nearly all actives have a fitted effect of over 70% in size
Target sequence (P83916 whole entry, looked up): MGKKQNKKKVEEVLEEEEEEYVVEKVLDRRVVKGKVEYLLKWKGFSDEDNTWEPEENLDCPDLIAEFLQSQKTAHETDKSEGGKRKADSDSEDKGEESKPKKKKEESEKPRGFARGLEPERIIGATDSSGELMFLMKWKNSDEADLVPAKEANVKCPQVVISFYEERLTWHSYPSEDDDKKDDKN
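AlphaScreen: HP1-beta (50 nM) preformed 30 min with biotin-H3(1-18)K9me3 peptide (50 nM) in PBS pH 7.4, 0.01% Tween-20. Compound added for 30 min at RT, then streptavidin donor/nickel chelate acceptor beads (10 ug/mL) for 30 min.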
G9a inh: qHTS Assay for Inhibitors of Histone Lysine Methyltransferase G9a | Histone-lysine N-methyltransferase EHMT2 (Homo sapiens), Q96KQ7 | actives 8.8% (n = 350,000) | G9a H3K9 monomethylation, AlphaScreen, 2 h | Potency, µM (doses to about 102 µM), for the others: top-dose activity, negative = inhibition, usual class: inhibitors | AID 504332, 2011; further: on the % scale 0 is the no-effect control and ±100 the full control effect; nearly all actives have a fitted effect of over 75% in size
Target sequence (Q96KQ7 913-1193 limits assumed): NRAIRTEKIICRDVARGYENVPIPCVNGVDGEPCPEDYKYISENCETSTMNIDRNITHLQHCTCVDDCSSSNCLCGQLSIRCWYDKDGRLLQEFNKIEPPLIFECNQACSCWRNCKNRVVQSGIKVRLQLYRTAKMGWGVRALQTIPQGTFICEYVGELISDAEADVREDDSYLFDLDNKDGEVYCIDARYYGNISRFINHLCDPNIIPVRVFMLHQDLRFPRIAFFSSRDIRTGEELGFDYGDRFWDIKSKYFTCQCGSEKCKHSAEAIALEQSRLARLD
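AlphaScreen read-out: biotin-H3K9 peptide (500 nM) methylation by 20 nM enzyme with 20 uM SAM, 2 h at room temperature after 15 min compound preincubation; anti-monomethyl H3K9 antibody plus donor/acceptor beads, 10 min dark.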
BAZ2B block: qHTS Assay for Inhibitors of BAZ2B. AlphaScreen BAZ2B-H3K14Ac peptide displacement. Potency, µM (top dose mostly 114 µM), inactives show at the highest dose activity change, negative = inhibition, usual class: inhibitors. AID 504333, 2011. Bromodomain adjacent to zinc finger domain protein 2B (Homo sapiens), Q9UIF8. actives 4.4% (n = 360,000); further: on the % scale 0 is the no-effect control and ±100 the full control effect; nearly all actives have a fitted effect of over 60% in size
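AlphaScreen displacement: compounds (up to 110uM) incubated 30 min at room temperature with a preformed 50 nM BAZ2B/50 nM biotinylated H3K14Ac peptide complex in PBS pH 7.4 with Tween-20. Donor and acceptor beads at 10 ug/mL final added, 20 min light-protected before reading.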
An asterisk follows results filed as active; ? = inconclusive; . = not tested or not shown; ! = not confirmed by another sample; [ ] = another dose, or the depositor's remark. An excerpt weighted towards active compounds, which were near 12% of everything screened. The call rests on the fitted dose curve; in most records, active means well fitted curve in the direction sought with a large enough effect; inconclusive means small, poorly fitted or top-dose-only effect, or another doubt; inactive means no such curve, though single readings can be large; an effect the other way counts as inactive or inconclusive. Potency means the concentration at half of the fitted maximal effect.

SMILES	JMJD2A Tudor	L3MBTL1 inh	Sfp inh	HP1b binding inh	G9a inh	BAZ2B block
Cc1cc(C(=O)CS(=O)c2ccc(F)cc2)cc(C)c1OC(=O)N(C)C (stereo unspecified)	-7%	-3%	?	34%	40µM*	-13%
O=C(C[N+]12CCC(CC1)C(CO)C2)c1ccc([N+](=O)[O-])cc1 (stereo unspecified)	-7%	.	5%	54%	35µM*	-13%
O=C(c1ccco1)N1CCC2(CC1)CN(Cc1ccncc1)C2	.	.	-3%	.	9%[12.7 µM]	.
CCCCC(=O)Nc1c(C(=O)N2CCN(c3ccccc3F)CC2)oc2ccccc12	-17%	.	.	21%	?	-15%
O=C(O)CN(CCN(CC(=O)O)CC(=O)O)CC(=O)O	.	.	13%	.	50%[59 µM]	.
COc1ccc(/C=C/C(=O)NC(=S)N2C[C@H]3C[C@H](C2)c2cccc(=O)n2C3)cc1	-17%	10%	6%	21%	?	-1%
Cc1cc(-c2ccc(C)c(S(=O)(=O)N3CCOc4ccc(Cl)cc43)c2)on1	-10%	.	.	64%	24%[59 µM]	33%
CCn1c(C)[n+](CC(O)COCC2CC=CCC2)c2ccccc21 (stereo unspecified)	?	.	-1%	13%	10µM*	-1%
Nc1nc(O)c(-c2ccccc2)o1	.	.	-10%	.	-5%[12.7 µM]	.
C=CC[N+]1(C)CC[C@]23c4c5ccc(O)c4O[C@H]2C(=O)CC[C@@]3(O)[C@H]1C5 (stereo partly specified)	?	6%	.	?	1.6µM*	-7%
FC(F)(F)c1ccc2c(c1)N(CCCN1CCN(CCCl)CC1)c1ccccc1S2	16µM*	.	50µM*	-16%	10µM*	40µM*
CC(=O)Nc1ccc(N(C(=O)Cn2nnc3ccccc32)C(C(=O)NC2CCCC2)c2ccc(O)c(O)c2)cc1 (stereo unspecified)	-17%	-5%	-14%	-15%	50µM*	-18%
O=c1c(O)c(-c2ccc(O)c(O)c2)oc2cc(O)cc(O)c12	?	.	56µM*!	-8%	13µM*	?
Cc1ccc2c(c1)C1CN(C)CCC1N2C(=O)Cc1cccs1 (stereo unspecified)	-20%	5%	12%	10%	79µM*	-4%
Cc1cc(Oc2cc(NN3CCCCC3)c([N+](=O)[O-])cc2[N+](=O)[O-])ccc1[N+](=O)[O-]	18µM*	?	6%	-20%	7.1µM*	50µM*
COc1ccc(C(=O)NC(=S)N2C[C@H]3C[C@H](C2)c2cccc(=O)n2C3)cc1	-22%	6%	?	15%	25µM*	-7%
CC(N)Cc1ccccc1Sc1ccc(O)cc1 (stereo unspecified)	.	3%	-1%	.	35µM*	-5%[57.1 µM]
CC12CN3CC(c4ccccc4)(CN(C1)C31CCCCC1)C2=O	2%	.	13%	19%	18%[59 µM]	3%
CC(C)CC1C(=O)N2CCCC2C2(O)O[C@@](NC(=O)C3C=C4c5cccc6[nH]c(Br)c(c56)CC4N(C)C3)(C(C)C)C(=O)N12 (stereo partly specified)	.	.	-4%	.	?	.
c1cc2c(cc1C1OC[C@@H]3C(c4ccc5c(c4)OCO5)OCC13)OCO2 (stereo partly specified)	.	.	-4%	.	.	.
CCN(CC)c1ccc(/C=C2/C(=O)NC(=O)N(CC3CCCO3)C2=O)cc1 (stereo unspecified)	-22%	?	-6%	0%	.	?
CC1CC[C@]2(NC1)OC1CC3C4CC=C5CC(O)CC[C@@]5(C)C4CC[C@]3(C)C1C2C (stereo partly specified)	.	.	-11%	.	-48%[2.33 µM]	.
CCCCC(=O)N/N=C/c1c(O)n(CCc2ccc(OC)c(OC)c2)c(=O)[nH]c1=O	0%	-4%	6%	28%	?	50µM*
CCOc1ccccc1N1C(=O)NC(=O)/C(=C/c2ccc3c4c(cccc24)CC3)C1=O	79µM*	-2%	56µM*	31%	27%[0.501 µM]	50µM*
CCC(C)N1C(=O)/C(=C/c2ccc3c(c2)CCN3CCCCl)C(=O)NC1=S (stereo unspecified)	50µM*	?	?	?	13µM*	50µM*
SMILES	JMJD2A Tudor	L3MBTL1 inh	Sfp inh	HP1b binding inh	G9a inh	BAZ2B block
NC(=O)CF	.	.	11%	.	.	.
O=C(Nc1ccc(Cl)c(C(F)(F)F)c1)NC1CC2CCCC(C1)N2Cc1ccccc1 (stereo unspecified)	-8%	.	-2%	43%	-8%[59 µM]	-26%
COc1cccc(CN2CCN(C(=O)Cc3ccccc3OC)CC2)c1	-5%	.	8%	30%	.	-10%
S=c1[nH]nc(Cn2c(-c3ccccn3)nc3ccccc32)n1-c1ccc2c(c1)OCCO2	3.2µM*	23%	79µM*	?	-135%[59 µM]	-6%
CCCc1[nH]nc2c1C1(C(=O)N(Cc3ccccc3)c3ccccc31)C(C(=O)OC)=C(N)O2 (stereo unspecified)	-25%	.	-12%	13%	50µM*	-33%
COc1ccc(CCn2c(NN=C3CCCCC3)nc3c2c(=O)[nH]c(=O)n3C)cc1	-33%	.	?	18%	-6%[59 µM]	-20%
COc1ccc(Cc2c(O)[nH]c(=S)[nH]c2=O)cc1	?	11%	56µM*	-8%	7.9µM*	1%
COC(=O)[C@@H]1[C@@H](O)[C@@]2(O)c3c(OC)cc(OC)cc3O[C@@]2(c2ccc(OC)cc2)[C@H]1c1ccccc1	.	.	10%	.	.	.
C=CCN1C[C@H](C)N([C@H](c2ccc(C(=O)N(CC)CC)cc2)c2cccc(O)c2)C[C@H]1C	.	.	-5%	.	.	.
CC(Cc1ccc(C(C)(C)C)cc1)CN1CCCCC1 (stereo unspecified)	.	.	4%	.	.	.
O=[N+]([O-])c1c(Cl)cccc1-c1c[nH]cc1Cl	.	.	-3%	.	?	.
CNc1ccc2oc(C[C@@H]3OC4(CC[C@@H]3C)O[C@H]([C@@H](C)C(=O)c3ccc[nH]3)[C@H](C)C[C@H]4C)nc2c1C(=O)O (stereo partly specified)	.	.	22%	.	16µM*	.
O=c1[nH]c(=S)[nH]c(O)c1C(c1ccccn1)c1c(O)[nH]c(=S)[nH]c1=O	?	-8%	25µM*	18%	5µM*	20µM*
Cc1cccc(N2C(=O)CC(=O)NC2=O)c1	-17%	32%[11.4 µM]	-13%	41%	?	-2%
O=C(/C=C/c1ccc(Br)cc1)NC(=S)N1C[C@H]2C[C@H](C1)c1cccc(=O)n1C2	-31%	8%	-3%	11%	50µM*	-11%
O=C(Nc1ccc(Oc2ccc(Cl)cc2)c(Cl)c1)c1cc(I)cc(I)c1O	79µM*	.	-8%	-13%	?	?
